# PubChem BioAssay AID2717 (Broad Institute, 2010)
# About 3,200 (1.1%) of roughly 300,000 compounds were called active. Shown is part of a subset that was picked to be rich in actives. Unmarked numbers belong to inactive results. No stated cut-off is given here; in the data, active means inhibition above about 75%; inconclusive means no clear call, values can overlap the other calls; inactive means below that; tested in HMLE shEcad cells.
# Assay: cancer stem cell viability inhibitors, primary screen, luminescence (AID 2717)
# Conditions: cancer stem cell-like cells viability, at 7.5 µM, stronger effect = higher value
row,SMILES,inhibition
1,COc1cc(NS(=O)(=O)c2ccc(N=Cc3c(C)[nH]n(-c4ccccc4)c3=O)cc2)nc(OC)n1,-7.07%
2,Cc1cccc(NC(=O)c2nc(S(=O)(=O)Cc3ccccc3)ncc2Cl)c1,109% (active)
3,Cn1nc(C(F)(F)F)c(C(=O)Nc2cccc(C(F)(F)F)c2)c1SCc1ccc(Cl)cc1,105% (active)
4,O=C(COC(=O)c1cccs1)Nc1ccccc1Cl,-12.7%
5,O=C(CC(O)(C(F)(F)F)C(F)(F)F)Nc1ccc(Cl)c(Cl)c1,98.6% (active)
6,CC1CCCCC12NC(=O)N(CC(=O)N1CCN(c3ccccc3)CC1)C2=O (stereo not drawn),-3.2%
7,CCCCn1c(CCCNC(=O)CC)nc2ccccc21,-2.03%
8,Cc1ccc(S(=O)(=O)N2CCCCC2)cc1NC(=O)CCNC(=O)c1ccccc1,-6.19%
9,COc1cc(OC)cc(-c2c(-c3ccc(F)cc3)c3cc(-c4ccc5cc[nH]c5c4)ccc3n2C)c1,14.4%
10,O=C(COc1ccccc1F)NNC(=O)c1cc(Br)ccc1Cl,7.13%
11,CCN(CC(=O)Nc1c(F)cccc1F)C(=O)c1ccc(-c2ccc(C(C)=O)cc2)o1,-4.76%
12,CCOC(=O)N1CCN(C(c2cccnc2)c2ccc3cccnc3c2O)CC1 (stereo not drawn),30.6%
13,Cc1ccc(CCC(=O)Nc2ncc(Cc3cc(Cl)ccc3Cl)s2)o1,86.2% (active)
14,CCC(CO)Oc1cc(NC(=O)c2cccc(F)c2)c2ncn(C(C)C)c2c1 (stereo not drawn),-13.2%
15,Nn1c(SCC(=O)Nc2ccc3c(c2)CCC3)nnc1C1CC1,-6.39%
16,CN(C)c1ccc(/C=C/C(=O)c2ccc(C(C)(C)C)cc2)cc1[N+](=O)[O-],75.4% (active)
17,CCN(CC)CCCNC(=O)c1cc2c(=O)[nH]c3ccc(C)cc3c2s1,-3.35%
18,CCC(=O)NC(Nc1nc2ccc(C)cc2s1)(C(=O)OC)C(F)(F)F (stereo not drawn),6%
19,O=C(Nc1cccc(S(=O)(=O)N2CCCC2)c1)c1cncc(Br)c1,-1.23%
20,O=C(CN1CCN(c2ccc(F)cc2)CC1)Nc1ccccc1,-1.5%
21,O=C1NC(c2cccc(Cl)c2)Nc2ccccc21 (stereo not drawn),23%
22,COc1cccc(CC(=O)OCC(=O)NCc2ccc3c(c2)OCO3)c1,-4.31%

row,SMILES,inhibition
1,Nn1c(SCC(=O)NC2CCCc3ccccc32)nnc1C1CC1 (stereo not drawn),-20.9%
2,Cc1ccc(Nc2c3c(nc4ccccc24)CCC3)cc1,2.02%
3,CCOC(=O)/C(C#N)=C/c1cn(CCC(=O)O)nc1-c1ccc(Br)cc1,-7.96%
4,CCOC(=O)c1c(-c2ccccc2)oc2ccc(OCC(N)=O)cc12,-4.93%
5,COc1ccccc1N(CCOc1ccccc1)S(=O)(=O)c1ccccc1,7.81%
6,O=C(CNC(=O)c1ccco1)NNC(=O)c1ccc(Br)cc1,5.78%
7,CC(=O)c1sc(NC(=O)CCN2C(=O)C3CC=CCC3C2=O)nc1-c1ccccc1 (stereo not drawn),-4.39%
8,COc1ccc(C(=O)C(C)OC(=O)c2cccc(S(=O)(=O)Nc3c(C)n(C)n(-c4ccccc4)c3=O)c2)cc1 (stereo not drawn),-12.3%
9,Cc1cccc(N(CC(=O)N=Nc2c(O)[nH]c3ccccc23)S(C)(=O)=O)c1C,-17.4%
10,CC(OC(=O)/C=C/c1ccccc1)C(=O)Nc1ccc(C(N)=O)cc1 (stereo not drawn),-9.55%
11,O=c1c(-c2ccccc2)coc2cc(O)ccc12,0.886%
12,COc1cccc2sc(Nc3nc(C)c(C(C)=O)s3)nc12,17.8%
13,CCCC(=O)Nc1nc2ccc(NC(=O)c3cccnc3)cc2s1,47.6%
14,O=c1c2ccccc2nc2n1C1(CCCCC1)Cc1ccccc1-2,76.3% (active)
15,CC(C)COc1ccc(C(=O)NNC(=O)CCC(=O)c2cccs2)cc1,-16.7%
16,CCOC(=O)[C@H]1[C@H]2COc3ccc(OC)cc3[C@@H]2N2C(=O)c3ccc(F)cc3NC(=O)[C@@]12C,9.18%
17,O=[N+]([O-])c1ccc(N=Cc2c(O)ccc3ccccc23)cc1,12.2%
18,Cc1csc(NC(=S)Nc2cccc(Cl)c2)n1,78.6% (active)
19,Cc1ccc(NC(=O)C2CCC(C(C)(C)C)CC2)cc1S(=O)(=O)N1CCOCC1 (stereo not drawn),45.1%
20,COc1ccc(C)cc1S(=O)(=O)N1CCN(S(=O)(=O)c2cc(C(=O)O)ccc2C)CC1,-3.35%
21,Cc1cccc(-n2ncc(Cl)c(Cl)c2=O)c1,138% (active)
22,Cc1cc(C)c[n+](-c2nc3ccccc3nc2[N-]S(=O)(=O)c2cccs2)c1,-12.3%

row,SMILES,inhibition
1,COc1ccc(-c2csc(-c3cccs3)n2)cc1OC,11.3%
2,O=C(Oc1ccc(-c2nc(-c3ccccn3)no2)cc1)c1ccccc1,129% (active)
3,COc1ccc(C(=O)COC(=O)C(O)c2ccccc2)c(OC)c1 (stereo not drawn),3.81%
4,O=C(Nc1cc(-c2ccccc2)nn1-c1ccccc1F)c1ccc([N+](=O)[O-])cc1,1.45%
5,Cc1cccc(N2CCN(C(=O)COCc3cc(-c4ccc5c(c4)OCO5)on3)CC2)c1C,121% (active)
6,Cc1ccc(NC(=O)c2ccc(Cl)nc2)cc1S(=O)(=O)N1CCOCC1,33.6%
7,Cc1ccc(C(=O)O)cc1NC(=O)c1ccc(Cn2nc(C)c(Cl)c2C)o1,-28.7%
8,CC[C@@H]1Cc2cc(O)ccc2C2=C1c1ccc(O)cc1C[C@H]2CC,102% (active)
9,Cc1ccc(S(=O)(=O)N2[C@@H](c3cccc4ccccc34)C(C(=O)O)=C[C@H]2C(C)(C)C)cc1,11.1%
10,CCC(CO)Oc1cc(NC(=O)c2cccc3ccccc23)c2ncn(C(C)C)c2c1 (stereo not drawn),4.9%
11,C[C@H]1COC(=O)[C@H](CC(=O)OC(C)(C)C)C/C=C\C[C@@H](CC(=O)N[C@H](CO)Cc2ccccc2)C(=O)N1,-29.3%
12,COC(=O)C1=C(C)N(Cc2ccccc2)C(=NCCCOC(C)C)N[C@H]1c1ccccc1,0.115%
13,CC1(C)C2CC[C@]3(C)C(CC=C4[C@@H]5C[C@@](C)(CO)CC[C@]5(C(=O)O)CC[C@]43C)[C@@]2(C)CC[C@@H]1O (stereo partly drawn),-8.25%
14,CSc1nc2ccc(NC(=O)c3c(F)cccc3F)cc2s1,4.73%
15,O=C(Cc1ccc(Cl)c(Cl)c1)Nc1ccc(SC(F)F)cc1,75.2% (active)
16,COc1ccc(Cl)cc1NC(=O)CN1CCN(C(=O)N2CCOCC2)CC1,-6.19%
17,Nc1nonc1-n1nnc(C(=O)N/N=C/c2cc(Br)ccc2O)c1CSC1=NCCS1,108% (active)
18,N#CCSc1nc2ccc(N3CCOCC3)cc2c(=O)n1CCc1ccccc1,77.9% (active)
19,Cc1cccc2cc3c(N)c(C(=O)N4CCCc5ccccc54)sc3nc12,85.3% (active)
20,O=C(/C=C/c1ccc(F)cc1)Nc1cccc(S(=O)(=O)Nc2cccc(C(F)(F)F)c2)c1,2.9%
21,CCOc1ccc(Br)cc1S(=O)(=O)Nc1ccc(S(=O)(=O)Nc2cc(C)on2)cc1,-12.8%
22,COc1ccc2c(c1)CCNC2Cc1ccc(OC)c(O)c1 (stereo not drawn),10.2%

row,SMILES,inhibition
1,COc1ccc(NC(=O)c2cc(-c3ccc(C)cc3)on2)cc1,11.2%
2,N#Cc1nc(-c2ccc(OCc3ccccc3)cc2)oc1NCCCN1CCOCC1,86.3% (active)
3,CC(=O)[C@@]12O[C@@H]1C[C@H]1[C@@H]3CC[C@H]4C[C@@H](O)CC[C@]4(C)[C@H]3CC[C@@]12C,-0.101%
4,O=C1c2ccccc2C(=O)N1CCC#Cc1ccc2cc(C3(O)CCCCC3)oc(=O)c2c1,4.37%
5,Cc1ccc2c(c1)c1ncn(CCC3=CCCCC3)c(=O)c1n2C,79.2% (active)
6,CC1Cc2ccccc2N1S(=O)(=O)c1cccc(C(=O)OCC(=O)N2CCOCC2)c1 (stereo not drawn),-6.52%
7,COc1ccc2[nH]cc(/C=C(/C#N)S(=O)(=O)c3ccccc3)c2c1,12.3%
8,COc1ccc(-c2nn(-c3ccccc3)cc2/C=N/Nc2ccccn2)cc1OC,10.5%
9,COc1cc(/C=C(\C#N)c2nc3ccccc3[nH]2)ccc1O,33.3%
10,Cc1ccc(C)c(NC(=S)NNC(=O)c2csc(C)c2)c1,3.04%
11,O=C(CSc1nccn1-c1cccc(F)c1)NC1CCCC1,-0.605%
12,Cc1c(C(=O)Nc2cccc(S(=O)(=O)N3CCOCC3)c2)oc2ccccc12,-11%
13,Cc1c(CC(=O)NCCCCCC(=O)O)c(=O)oc2cc3occ(-c4ccccc4)c3cc12,-4.15%
14,COC(=O)Cc1ccc(Oc2ncc(C(F)(F)F)cc2Cl)cc1,-10.7%
15,Cc1cc(C)c(CN2CCN(C(=O)Cn3ccc(NC(=O)OCc4ccccc4)nc3=O)CC2)c(C)c1,-17.4%
16,Cc1ccc(NC(=O)C2CC2)cc1S(=O)(=O)N1CCOCC1,-16%
17,CC(OC(=O)c1ccc([N+](=O)[O-])cc1)C(=O)NCC1CCCCC1 (stereo not drawn),-10.2%
18,CC(=O)C12CC(C)=C(C)CC1CC1C3CCC4=CC(=O)CCC4(C)C3CCC12C (stereo not drawn),76.7% (active)
19,COc1ccc(C(=O)OCC(=O)c2cc(C)n(CC3CCCO3)c2C)cc1[N+](=O)[O-] (stereo not drawn),37.8%
20,CCN1/C(=C/c2ccc3ccc(C)cc3[n+]2CC)Sc2ccccc21,17.6%
21,CCN1/C(=C\c2ccc3ccccc3[n+]2CC)Sc2cc(C)ccc21,89.1% (active)
22,COc1cc(/C=C/C(=O)OCC(=O)NCCCc2ccccc2)ccc1O,14.6%
